Among the data in PubChem BioAssay AID687036 (The Scripps Research Institute Molecular Screening Center, 2013) are inhibition values, retold here.

In all, about 3,300 compounds went through this assay and about 1,400 (42%) were called active. So high a share suggests a set chosen from earlier hits. These entries were drawn from the full list. A number with no mark means an inactive call.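 How the source made its calls: active means mean inhibition across replicates above the hit cutoff derived for the earlier primary screen (cut at about 22% in these data); inactive means the rest.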

Sequence of Protein arginine N-methyltransferase 1 (Homo sapiens) (Q99873 whole entry, looked up): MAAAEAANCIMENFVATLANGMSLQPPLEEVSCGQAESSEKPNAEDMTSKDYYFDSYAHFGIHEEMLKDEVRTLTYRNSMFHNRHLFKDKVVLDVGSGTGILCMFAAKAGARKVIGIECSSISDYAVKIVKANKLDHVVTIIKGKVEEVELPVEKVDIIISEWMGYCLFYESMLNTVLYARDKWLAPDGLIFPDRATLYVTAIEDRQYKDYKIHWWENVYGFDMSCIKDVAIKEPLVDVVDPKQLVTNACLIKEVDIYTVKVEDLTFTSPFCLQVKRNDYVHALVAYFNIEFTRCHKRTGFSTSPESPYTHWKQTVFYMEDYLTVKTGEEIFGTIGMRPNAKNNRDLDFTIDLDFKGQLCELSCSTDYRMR

This test has as its target Protein arginine N-methyltransferase 1 (Homo sapiens) (UniProt Q99873). Nature of the test: human PRMT1 activity-probe blockers, retest – biochemical, fluorescence polarization, triplicate, confirmation (AID 687036). The conditions noted are these: recombinant His-PRMT1, activity-based probe fluorescence polarization; at 2.79 µM; active compounds read high. In general terms: Fluorescence polarisation rises when a labelled molecule tumbles more slowly, as on binding a larger partner.
One may read the inhibition as the drop in the measured response relative to a control, in per cent. As for `c1ccc(CN2CCC(N=C3NN=C(c4ccc5c(c4)OCCO5)CS3)CC2)cc1`, the inhibition is 27.8% (active). As for `Cc1cccc(NC(=O)CSC(N)=O)c1C`, the inhibition was 96.6% (active). Consider `Fc1ccc(COc2cccc(-c3n[nH]c(=S)o3)c2)cc1`, for which the inhibition was 14.3%.

As for `Cc1ccnc(-n2sc3ccccc3c2=O)n1`, the inhibition was 89.8% (active). As for `CN(C)C(=S)N=c1ssc(=S)n1Cc1ccco1`, the inhibition is 15.6%. On to `COc1ccnc(NC(=S)N2CCN(c3ncc(C(F)(F)F)cc3Cl)CC2)c1`, for which the inhibition is 4.89%. For `COC(=O)/C=C\C(=O)Nc1cccc([N+](=O)[O-])c1`, the inhibition was 87.6% (active). Then `S=c1[nH]nc2c3c4c(sc3ncn12)CCCC4`, with 17.1%.

Consider `OCCN1CCN(C(=S)c2ccc(-c3ccccc3)cc2)CC1`, for which the inhibition is 61.8% (active).

Turning to `Cc1ccc(-c2ccc(/C=C(\C#N)C(N)=S)o2)c([N+](=O)[O-])c1`, the inhibition is 3.06%. As for `O=C(Cc1ccc(-c2ccccc2)cc1)NC(c1ccccc1)c1ccccc1`, the inhibition is 3.32%. On to `CN(C)C(=O)N=NC(=O)N(C)C`, for which the inhibition is 15.4%.

With `Cc1cc(NC(=O)C(C)SCC(=O)Nc2cccc(S(=O)(=O)N3CCCCCC3)c2)no1` (stereo unspecified), the inhibition was -0.11%. Take `CCC(c1nnnn1Cc1ccco1)N(Cc1cc2cc(OC)ccc2[nH]c1=O)C1CCCCC1` (stereo unspecified): the inhibition is 18%. Turning to `Cc1cccc(N2CCN(C(=O)/C=C/c3ccco3)CC2)c1C`, the inhibition was 7.17%. With `CN(CCOc1ccccc1)C(=O)c1cc(-c2ccco2)nc2ccccc12`, the inhibition is 10.7%. Turning to `O=C(NC(Cc1c[nH]c2ccccc12)C(=O)O)/C(=C/c1ccco1)NC(=O)c1ccccc1` (stereo unspecified), the inhibition was 9.09%. Turning to `Cc1cc2nc3c(=O)[nH]c(=O)nc-3n(C[C@H](O)[C@H](O)[C@H](O)CO)c2cc1C`, the inhibition was 146% (active). In the case of `CC(C)(C)NC(=O)COc1ccc(CNc2ccc3[nH]c(=O)[nH]c3c2)cc1`, the inhibition is 4.62%. Consider `Cc1ccc(-n2nc(-c3ccco3)cc2C(=O)NCc2cccnc2)cc1`, for which the inhibition is 19.5%. Regarding `FC(F)(F)c1nc2ccccc2nc1N/N=C/c1ccc(Cl)cc1`, the inhibition was -0.64%.

Take `CCOC(=O)C(Sc1ncc(C#N)c(N)n1)C(C)C` (stereo unspecified): the inhibition was 37% (active). With `Oc1ccc2ccc3cccc[n+]3c2c1`, the inhibition was 155% (active). Then `CC(=O)N1CCN(C(=O)c2cc(-c3ccc(C)o3)nc3ccccc23)CC1`, with 13%. Regarding `COc1cc(C2CC(=O)N3CN(Cc4ccccc4)CSC3=C2C#N)ccc1OCc1ccccc1` (stereo unspecified), the inhibition is 12.4%. Consider `COc1ccc(NC(=O)c2ccc(C#CC(C)(C)O)cc2)cc1`, for which the inhibition is 3.21%.

On to `Cc1nnc(SCC2=C(C(=O)O)N3C(=O)C(NC(=O)Cn4nc(C)c(Cl)c4C)C3SC2)s1` (stereo unspecified), for which the inhibition is 6.51%. To `CCN(CC)S(=O)(=O)c1cccc(-c2n[nH]c(=S)n2/N=C/c2ccc(C(=O)OC)cc2)c1` belongs 65.6% (active). As to `Cc1cccc(Oc2c([N+](=O)[O-])c(=O)n(C)c3ccccc23)c1`, the inhibition is 9.75%. Then `O=C(CC1N=C2c3ccccc3N=C(SCc3ccccc3Cl)N2C1=O)NCc1ccco1` (stereo unspecified), with 5.28%; and `Cc1cccc2cc3c(N)c(C(=O)N4CCCc5ccccc54)sc3nc12`, with -2.12%. Then `COc1ccc(N=C2C=CC(=O)O2)cc1`, with 83.2% (active). As to `Cc1ccc(-c2nn(-c3ccccc3)cc2CN(Cc2ccccc2)C(=O)CCC(=O)O)o1`, the inhibition is 21.8% (active). For the compound `CCc1ccc(-n2c(=S)sc3c(=O)n(-c4ccccc4OC)c(=S)[nH]c32)cc1`, the inhibition is 14.1%. Then `NC(=O)C1(N2CCCCC2)CCN(C2CC(=O)N(Cc3ccc(N4CCCC4=O)cc3)C2=O)CC1` (stereo unspecified), with 2.57%. Turning to `Clc1ccccc1CSc1nnc(-c2ccco2)c(-c2ccco2)n1`, the inhibition was 65.4% (active). With `COC(=O)C[n+]1cccc2ccccc21`, the inhibition is 32.6% (active).

In the case of `Cc1cccc(NC(=O)c2nc(S(=O)(=O)Cc3ccccc3)ncc2Cl)c1`, the inhibition was 16.1%. `Cc1ccc(NC(=O)c2cc(-c3ccc(C)o3)nc3ccccc23)nc1`: the inhibition was 10.3%.

On to `S=c1[nH]nc(-c2ccco2)n1/N=C/c1ccc(Br)s1`, for which the inhibition is 13.1%. Consider `Cc1ccc(N2C(=O)CC(Sc3ncn[nH]3)C2=O)cc1` (stereo unspecified), for which the inhibition is 24.3% (active). To `S=c1[nH]nc(-c2ccccc2)n1/N=C/c1c[nH]c2ccccc12` belongs 12.4%; to `Cc1cc2c(c(=O)n1Cc1ccco1)C(c1ccccc1)C(C#N)=C(N)O2` (stereo unspecified), 6.2%; to `N#CC1(Nc2ccc3c4c(cccc24)CC3)CCCCC1`, 10.2%. Turning to `CCc1ccc(NC2Nc3cc(C)nn3S2)cc1` (stereo unspecified), the inhibition is 6.49%. Regarding `COc1ccccc1NC(=O)/C=C/C(N)=O`, the inhibition was 55.8% (active). Consider `Cc1sc2nc(SCC(=O)c3ccc(O)c(O)c3)n(Cc3ccco3)c(=O)c2c1C`, for which the inhibition is 2.72%.

As to `COc1ccccc1-n1c(SCC(=O)Nc2ccc(Cl)cc2)nc(O)c(Cc2ccccc2)c1=O`, the inhibition is 18.7%. With `Cc1c(NC(=O)/C=C/C(=O)O)cccc1[N+](=O)[O-]`, the inhibition is 4.54%. Take `COc1cc(NC(=S)N2CCCC(C)C2)c(OC)cc1Cl` (stereo unspecified): the inhibition was 44.5% (active). For `COc1ccc(NC2=CC(=S)NC(C)(C)C2)cc1`, the inhibition is -3.18%.

`COc1cccc2c1C(=O)c1c(O)c3c(c(O)c1C2=O)CC(O)(C(C)=NNC(=O)c1ccc(Cl)c(Cl)c1)CC3OC1CC(N)C(O)C(C)O1` (stereo unspecified): the inhibition is 159% (active). Turning to `Cc1nc2ccc(S(=O)(=O)NCC(=O)O)cc2s1`, the inhibition was 22.9% (active).

Regarding `Cc1ccc(NC(=O)Cn2sc3ccccc3c2=O)cc1`, the inhibition is 82.3% (active). Turning to `COc1ccc(N2C(=O)CC(Sc3n[nH]c(-c4ccc(C)cc4)n3)C2=O)cc1` (stereo unspecified), the inhibition is 59% (active). With `CSc1c(SCc2ccccc2)cnn(Cc2ccccc2)c1=O`, the inhibition was 18.4%. With `COc1ccc(C(=O)COC(=O)COc2ccc(C)c(C)c2)cc1`, the inhibition is 3.72%. Consider `Cc1cccc(C)c1NC(=O)C(Cl)C(=O)c1ccccc1` (stereo unspecified), for which the inhibition is 30% (active).

In the case of `Nc1c(C(=O)c2cccs2)sc2nsc(SCCN3CCCCC3)c12`, the inhibition is -5.21%.

With `Cc1ccccc1-n1c(SCC(=O)Nc2cccc3ccccc23)nc(O)cc1=O`, the inhibition is 2.26%.

Take `CCOC(=O)c1cc2n(c1N)-c1ccccc1C2=O`: the inhibition is 116% (active).
